A short description of assay [1]: signal quenchers or enhancers, Cy5 substrate/SSB – biochemical, NIH Clinical Collection, E. coli SSB, artefact control for HCV NS3 helicase inhibitor project (AID 743268; call rule not given here). The conditions noted are these: Cy5-oligo bound E. coli SSB, fluorescence interference.
The subject of assay [2] is Hepatitis C virus NS3 helicase. The experiment in a line: blockers of NS3h binding to DNA – biochemical, fluorescence polarization, NIH Clinical Collection, primary screen (AID 743270; call rule not given here). The settings on record: NS3 helicase binding to Cy5-dT15 DNA, stronger effect = higher value, concentration not given here.
Assay [3] has as its target Single-stranded DNA-binding protein (Escherichia coli (strain K12)) (UniProt P0AGE0). Briefly: SSB-ssDNA binding inhibitors – biochemical, fluorescence polarization, NIH Clinical Collection, counter-screen for HCV NS3 helicase inhibitor project (AID 743271; in the data active = inhibition above about 28%). The settings on record: E. coli SSB-DNA binding, stronger effect = higher value, concentration not given here.
Assay [4] can be described thus: compounds distorting NS3 helicase fluorescence signal – biochemical, NIH Clinical Collection, artefact control for HCV NS3 helicase inhibitor project (AID 743272; call rule not given here;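 also: HCV NS3 helicase with a Cy5 labelled single stranded DNA probe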). The conditions noted are these: fluorescence interference counterscreen, HCV NS3 helicase assay; stronger effect = lower value. Background: Counterscreens check selectivity or assay interference.
Assay [5] addresses 6-phosphogluconate dehydrogenase, decarboxylating (Homo sapiens) (UniProt P52209). The experiment in a line: inhibition of human phosphogluconate dehydrogenase – biochemical, recombinant enzyme, NADPH absorbance, primary screen (AID 1159550;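 active = at least 20% inhibition of 6-phosphogluconate dehydrogenase activity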). The conditions noted are these: recombinant 6PGD, NADPH absorbance 341 nm; at 10 µM; stronger effect = higher value.
Assay [6] in a line: modulation of C. elegans fzo-1 (AID 1259413; call rule not given here;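 also: fzo-1 mutant C. elegans worms in liquid wells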). The settings on record: C. elegans fzo-1 modulator screen, mean read-out; stronger effect = higher value.
Assay [7] is described as follows: EMT-state selective cytotoxicity in co-culture – imaging, PC-3E GFP, TEM4-18 mCherry, primary screen (AID 1345086;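 active = compounds killing one labelled cell type while sparing the other, by normalised counts and ratio limits, not self-fluorescent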;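 as to all read-outs here: cells exposed to compound for 72 h before imaging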;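 as to red/green cell ratio (normalised): normalised mesenchymal count divided by normalised epithelial count so high means epithelial killing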). The settings on record: PC-3E GFP / TEM4-18 mCherry co-culture, imaging cell counts, at 1 µM; for red/green cell ratio (normalised): actives lie on both sides, counts scaled to control wells, 1 = unselective.
The nature of assay [8]: MELAS cybrid and Rieske KO viability enhancers – cell-based, MELAS cybrids, Rieske KO mouse fibroblasts, CellTiter-Glo, primary screen (AID 1508586;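 active = mean z-score across replicates of 1.96 or higher in either the MELAS or the Rieske mutant cell line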;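 also: z relative to plate mean and SD of compound and empty wells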). The settings on record: low glucose.
The target of assay [9] is NAD(+) hydrolase SARM1 (Homo sapiens) (UniProt Q6SZW1). The experiment in a line: blocking NAD cleavage by SARM1 SAM-TIR – cell lysate, NAD-Glo luminescence (AID 1508614;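 active = compound whose remaining NAD level is above about 45 nM, limit read from the data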;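 also: higher remaining NAD means stronger inhibition of SARM1 NADase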). The settings on record: SAM-TIR HEK293T lysate NADase, at 1 µM, stronger effect = higher value.
The target of assay [10] is Mitogen-activated protein kinase 7 (Homo sapiens) (UniProt Q13164). Briefly: Gal4-ERK5 driven luciferase induction – cell-based, HTS, primary screen (AID 1508626;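 active = luciferase signal above three times the same-plate solvent-only control wells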;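 also: luciferase driven by Gal4-ERK5 fusion binding five Gal4 sites before minimal TATA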). The conditions noted are these: HeLa Gal4-ERK5 transactivation, 18 h, at 5 µM, stronger effect = higher value.
Assay [11] can be described thus: galactose survival enhancers in mitochondrial complex I cybrids – cell-based, galactose medium, ATP luminescence, primary screen (AID 1645843;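 active = z-score of at least 1.8 in each of two replicates, scored against plate mean and spread of sample wells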;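 also: positive z means more ATP and so rescue of galactose-driven cybrid death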). The settings on record: complex I mutant cybrid cells, 72 h, stronger effect = higher value.
Assay [12] has as its system F380Y. Briefly: BK channel mutant inhibitors and activators – cell-based, U2OS BacMam, thallium flux, beta subunits, selectivity assay, profiling panel (AID 1259406;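 active = thallium flux through the channel raised or lowered by more than 3 SD from vehicle-only wells, actives on both sides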;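 also: initial slope of Thallos dye fluorescence rise after thallium is added; log ratio against the mean of 0.3% DMSO vehicle wells on the same plate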). The settings on record: U2OS BacMam BK variants, at 30 µM.
Assay [13] relates to F380Y/beta2Delta. Described as above. The settings on record: U2OS BacMam BK variants, at 30 µM.
The target in assay [14] is Calcium-activated potassium channel subunit alpha-1 (Homo sapiens) + Leucine-rich repeat-containing protein 26 (Homo sapiens) (UniProt Q12791+Q2I0M4). The description is as above. The settings on record: U2OS BacMam BK variants, F380Y/Slo1WT/gamma1, at 30 µM.
The subject of assay [15] is R275C. The assay is described as above. The conditions noted are these: U2OS BacMam BK variants, at 30 µM.
The test system of assay [16] is R275C/beta1. Described as above. The settings on record: U2OS BacMam BK variants, at 30 µM.
For assay [17], the system named is R275C/beta2Delta. The assay is described as above. The conditions noted are these: U2OS BacMam BK variants, at 30 µM.
Assay [18] can be described thus: P. berghei load reduction in hepatocytes – cell-based, HepG2, luciferase luminescence, HepG2 viability, primary screen (AID 624349; in the data active = parasite load remaining mostly below about 12%, no sharp cut-off; inactive = mostly above about 10%;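 also: 100% = mean of DMSO negative control wells on the same plate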). The settings on record: P. berghei liver stage in HepG2, luciferase luminescence, concentration not given here; parasite load remaining: stronger effect = lower value; viability: measured here: HepG2 viability without parasites.
The nature of assay [19]: viability loss with induced miR-34 in A549 – imaging, A549 dox-inducible miR-34, nuclei and caspase counts, primary screen (AID 1347080;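 active = compounds whose cell count with miR-34 switched on is under 0.7 times the count with it off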). The conditions noted are these: A549 miR-34 inducible, Hoechst nuclei count, 48 h.
A short description of assay [20]: drug combination growth inhibition, ovarian cancer – cell-based, oncology-focused library, rucaparib conditional, profiling panel (AID 1508598). The settings on record: patient-derived ovarian cancer cells, CellTiter-Glo viability, 144 h, stronger effect = lower value.
Where [21] appears, read: measured here: epithelial PC-3E GFP cell survival.
Setting [22] is: measured here: mesenchymal TEM4-18 mCherry cell survival.
Setting [23] is: MELAS cybrid survival, CellTiter-Glo 48 h, stronger effect = higher value.
The mark [24] stands for this setting: Rieske KO mouse fibroblast survival, CellTiter-Glo 72 h.

Where “and” joins values, the source holds several entries; their conditions need not be identical. Equal entries are not always repeated. Calls of active or inactive are those of the source.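 The calls were made as follows, unless noted: active = normalized viability below 100% at a tested concentration; inactive = the rest.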

NAD(+) hydrolase SARM1 (Homo sapiens), sequence (Q6SZW1 whole entry, looked up, the tested form may be a part): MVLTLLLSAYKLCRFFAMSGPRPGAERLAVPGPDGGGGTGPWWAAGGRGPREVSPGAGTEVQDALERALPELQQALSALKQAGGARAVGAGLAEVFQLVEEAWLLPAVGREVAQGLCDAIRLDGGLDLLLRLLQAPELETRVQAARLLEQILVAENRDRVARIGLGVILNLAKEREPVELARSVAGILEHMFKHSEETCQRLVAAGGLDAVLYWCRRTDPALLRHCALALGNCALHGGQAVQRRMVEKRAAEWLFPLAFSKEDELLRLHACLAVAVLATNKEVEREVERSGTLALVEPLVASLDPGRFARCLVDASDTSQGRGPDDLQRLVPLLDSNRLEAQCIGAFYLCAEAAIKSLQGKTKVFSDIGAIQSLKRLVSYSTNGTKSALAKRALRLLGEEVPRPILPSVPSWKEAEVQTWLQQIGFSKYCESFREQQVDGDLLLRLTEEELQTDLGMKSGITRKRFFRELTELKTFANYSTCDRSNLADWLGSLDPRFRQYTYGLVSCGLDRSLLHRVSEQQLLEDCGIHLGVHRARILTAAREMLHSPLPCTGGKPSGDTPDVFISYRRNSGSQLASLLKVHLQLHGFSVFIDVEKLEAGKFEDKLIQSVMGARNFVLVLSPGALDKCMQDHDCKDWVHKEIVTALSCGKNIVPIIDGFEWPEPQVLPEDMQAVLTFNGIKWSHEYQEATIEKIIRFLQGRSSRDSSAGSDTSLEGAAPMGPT
6-phosphogluconate dehydrogenase, decarboxylating (Homo sapiens), sequence (P52209 whole entry, looked up): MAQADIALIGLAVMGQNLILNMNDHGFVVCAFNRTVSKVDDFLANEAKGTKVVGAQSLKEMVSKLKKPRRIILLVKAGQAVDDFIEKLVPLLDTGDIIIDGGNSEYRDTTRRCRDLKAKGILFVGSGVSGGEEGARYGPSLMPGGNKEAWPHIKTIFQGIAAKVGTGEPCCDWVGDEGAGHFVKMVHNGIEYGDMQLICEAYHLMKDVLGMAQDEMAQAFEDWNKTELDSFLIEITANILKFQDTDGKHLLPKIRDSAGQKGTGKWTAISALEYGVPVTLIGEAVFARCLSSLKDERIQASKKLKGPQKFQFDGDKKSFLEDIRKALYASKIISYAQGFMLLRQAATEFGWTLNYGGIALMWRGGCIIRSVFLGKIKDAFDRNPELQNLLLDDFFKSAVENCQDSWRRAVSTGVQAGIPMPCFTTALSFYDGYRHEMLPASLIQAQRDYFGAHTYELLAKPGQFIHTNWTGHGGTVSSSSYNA
Mitogen-activated protein kinase 7 (Homo sapiens), sequence (Q13164 whole entry, looked up, the tested form may be a part): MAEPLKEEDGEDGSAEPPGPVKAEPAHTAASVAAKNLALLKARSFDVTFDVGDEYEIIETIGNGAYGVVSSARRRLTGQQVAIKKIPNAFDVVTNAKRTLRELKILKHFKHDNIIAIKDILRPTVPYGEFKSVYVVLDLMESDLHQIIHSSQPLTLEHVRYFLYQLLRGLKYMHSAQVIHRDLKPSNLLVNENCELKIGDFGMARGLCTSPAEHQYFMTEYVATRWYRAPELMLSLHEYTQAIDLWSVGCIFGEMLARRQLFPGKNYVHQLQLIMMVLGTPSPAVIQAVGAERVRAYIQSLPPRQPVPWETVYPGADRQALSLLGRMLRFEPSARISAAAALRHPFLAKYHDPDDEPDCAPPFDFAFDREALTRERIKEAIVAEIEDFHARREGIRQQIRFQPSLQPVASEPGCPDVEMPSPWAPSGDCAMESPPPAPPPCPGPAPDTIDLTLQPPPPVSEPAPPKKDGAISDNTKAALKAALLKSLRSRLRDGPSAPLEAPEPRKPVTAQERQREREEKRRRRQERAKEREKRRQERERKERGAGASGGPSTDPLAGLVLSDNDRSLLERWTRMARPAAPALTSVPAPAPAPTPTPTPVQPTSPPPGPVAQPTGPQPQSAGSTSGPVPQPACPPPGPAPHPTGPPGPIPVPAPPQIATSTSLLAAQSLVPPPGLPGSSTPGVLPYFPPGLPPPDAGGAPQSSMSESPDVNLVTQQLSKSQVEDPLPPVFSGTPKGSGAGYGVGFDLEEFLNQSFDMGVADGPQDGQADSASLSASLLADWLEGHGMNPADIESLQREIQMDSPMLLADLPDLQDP
Calcium-activated potassium channel subunit alpha-1 (Homo sapiens) + Leucine-rich repeat-containing protein 26 (Homo sapiens), sequence (Q2I0M4 whole entry, looked up, one chain of several): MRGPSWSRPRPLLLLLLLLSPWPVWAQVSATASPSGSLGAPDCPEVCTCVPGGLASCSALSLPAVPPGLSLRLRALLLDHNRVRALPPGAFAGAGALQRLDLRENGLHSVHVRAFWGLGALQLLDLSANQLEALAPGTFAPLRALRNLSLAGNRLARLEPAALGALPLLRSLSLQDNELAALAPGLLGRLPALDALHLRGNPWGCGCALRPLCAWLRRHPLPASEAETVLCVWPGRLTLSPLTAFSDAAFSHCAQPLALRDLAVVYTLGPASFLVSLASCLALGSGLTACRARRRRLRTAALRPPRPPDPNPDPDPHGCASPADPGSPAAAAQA

`CC(=O)N=c1sc(S(N)(=O)=O)nn1C`: the fluorescence ratio in assay [1] was 1.01 (inactive); in assay [4], 1.03 (inactive). Moreover, the values for the inhibition in assay [2], in [3] and in assay [5] were -0.45% (inactive), -3.53% (inactive) and 18.8% (inactive), respectively. In addition, the mean signal in [6] is 273 (inactive). Besides, the red/green cell ratio (normalised) in assay [7] was 1.22 (inactive). Further, the normalised cell number in assay [7] (setting [21]) worked out at 0.92; in assay [7] (setting [22]), 1.12. The z-score in [8] (setting [23]) was -0.23 (inactive) and 0.0575 (inactive); in [8] (setting [24]) it was -0.175 and -0.724; in assay [11], 0.7 (inactive). The remaining NAD in assay [9] was 10 nM (inactive). The luciferase signal in [10] was 80 AU (inactive). Besides, the log fold change Tl+ flux in [12] is 0.00591 (inactive); in assay [13], 0.00714 (inactive); in assay [14] it was -0.0355 (inactive); in assay [15] it was 0.00598 (inactive); in [16], -0.028 (inactive); in assay [17], -0.0276 (inactive).
For the compound `CCN1CCN(C(=O)N[C@@H](C(=O)N[C@@H]2C(=O)N3[C@@H]2SC(C)(C)[C@@H]3C(=O)O)c2ccccc2)C(=O)C1=O`, in assay [18], the parasite load remaining was 50.1% (inactive) and 75.4% (inactive) and 36.6% (inactive). Besides, the viability (usually a read-out of living cells in per cent, often relative to untreated cells) in assay [18] is 89.8% and 93.5% and 71.5%. The results for the fluorescence ratio in [1] and in [4] were 0.99 (inactive) and 0.98 (inactive), respectively. The inhibition (usually the relative decrease from the control value, in per cent) in [2] is -3.18% (inactive); in assay [3] it was -1.24% (inactive); in [5], 12.4% (inactive). Also, in assay [6], the mean signal is 257 (inactive). The fold change in assay [19] (stronger effect = lower value, cell number ratio, induced over uninduced) is 0.928 (inactive) and 0.85 (inactive) and 0.888 (inactive); in assay [19] (measured here: relative caspase fold change +Dox/-Dox), 2.92 and 0.912 and 1.53. Besides, the cell count in [19] (measured here: total cells with miR-34 induction, stronger effect = lower value) is 10600 and 8860 and 9900; in [19] (measured here: total cells without miR-34 induction), 11400 and 10400 and 11200. The z-score in assay [8] (setting [23]) is 0.757 (inactive) and -0.0978 (inactive); in assay [8] (setting [24]), 0.573 and 0.405; in assay [11], 0.5 (inactive) and 0.93 (inactive). In addition, the remaining NAD in assay [9] is 10 nM (inactive). The luciferase signal in [10] was 72 AU (inactive). For the same compound, the log fold change Tl+ flux is -0.0272 (inactive) in assay [12]; -0.0244 (inactive) in [13]; -0.00699 (inactive) in assay [14]; -0.096 (active) in [15]; 0.0207 (inactive) in [16]; -0.0292 (inactive) in assay [17].
For `CC/C(=C(\c1ccccc1)c1ccc(OCCN(C)C)cc1)c1ccccc1`, the inhibition in assay [5] was 1.2% (inactive). The red/green cell ratio (normalised) in assay [7] was 1.09 (inactive). Also, the results for the normalised cell number in assay [7] (setting [21]) and in assay [7] (setting [22]) were 0.93 and 1.01, respectively. Besides, the z-score in [8] (setting [23]) is -0.656 (inactive) and -1.22 (inactive); in assay [8] (setting [24]), 0.287 and -0.548. Further, the viability is 93.5% (active) in [20] (at 0.000305 µM, OCI-C5x cells, with rucaparib 10 µM, 100% = cells with rucaparib alone); 95.2% (active) in assay [20] (at 0.000305 µM, OCI-C5x cells, without rucaparib); 89.3% (active) in assay [20] (at 0.000305 µM, OCI-P5x cells, with rucaparib 20 µM, 100% = cells with rucaparib alone); 83.7% (active) in assay [20] (at 0.000305 µM, OCI-P5x cells, without rucaparib); 109% (inactive) in assay [20] (at 0.00122 µM, OCI-C5x cells, with rucaparib 10 µM, 100% = cells with rucaparib alone); 97.1% (active) in [20] (at 0.00122 µM, OCI-C5x cells, without rucaparib). Moreover, the viability in assay [20] (at 0.00122 µM, OCI-P5x cells, with rucaparib 20 µM, 100% = cells with rucaparib alone) was 92.3% (active); in assay [20] (at 0.00122 µM, OCI-P5x cells, without rucaparib), 91.4% (active); in assay [20] (at 0.00488 µM, OCI-C5x cells, with rucaparib 10 µM, 100% = cells with rucaparib alone), 103% (inactive); in assay [20] (at 0.00488 µM, OCI-C5x cells, without rucaparib) it was 93.8% (active); in [20] (at 0.00488 µM, OCI-P5x cells, with rucaparib 20 µM, 100% = cells with rucaparib alone), 101% (inactive); in [20] (at 0.00488 µM, OCI-P5x cells, without rucaparib) it was 97.9% (active). The viability in assay [20] (at 0.0195 µM, OCI-C5x cells, with rucaparib 10 µM, 100% = cells with rucaparib alone) is 107% (inactive); in assay [20] (at 0.0195 µM, OCI-C5x cells, without rucaparib), 97.1% (active); in [20] (at 0.0195 µM, OCI-P5x cells, with rucaparib 20 µM, 100% = cells with rucaparib alone), 89.8% (active); in assay [20] (at 0.0195 µM, OCI-P5x cells, without rucaparib) it was 99.8% (active); in [20] (at 0.0781 µM, OCI-C5x cells, with rucaparib 10 µM, 100% = cells with rucaparib alone), 99.2% (active); in [20] (at 0.0781 µM, OCI-C5x cells, without rucaparib) it was 92.3% (active). Moreover, the viability in assay [20] (at 0.0781 µM, OCI-P5x cells, with rucaparib 20 µM, 100% = cells with rucaparib alone) is 97% (active); in [20] (at 0.0781 µM, OCI-P5x cells, without rucaparib), 99.7% (active); in assay [20] (at 0.313 µM, OCI-C5x cells, with rucaparib 10 µM, 100% = cells with rucaparib alone) it was 110% (inactive); in assay [20] (at 0.313 µM, OCI-C5x cells, without rucaparib) it was 95.3% (active); in assay [20] (at 0.313 µM, OCI-P5x cells, with rucaparib 20 µM, 100% = cells with rucaparib alone), 97.5% (active); in [20] (at 0.313 µM, OCI-P5x cells, without rucaparib) it was 102% (inactive). Further, the viability in assay [20] (at 1.25 µM, OCI-C5x cells, with rucaparib 10 µM, 100% = cells with rucaparib alone) is 98.2% (active); in assay [20] (at 1.25 µM, OCI-C5x cells, without rucaparib) it was 100% (inactive); in [20] (at 1.25 µM, OCI-P5x cells, with rucaparib 20 µM, 100% = cells with rucaparib alone) it was 100% (inactive); in assay [20] (at 1.25 µM, OCI-P5x cells, without rucaparib) it was 106% (inactive); in assay [20] (at 5 µM, OCI-C5x cells, with rucaparib 10 µM, 100% = cells with rucaparib alone) it was 95.5% (active); in assay [20] (at 5 µM, OCI-C5x cells, without rucaparib), 100% (active). In addition, the viability in assay [20] (at 5 µM, OCI-P5x cells, with rucaparib 20 µM, 100% = cells with rucaparib alone) was 97.5% (active); in assay [20] (at 5 µM, OCI-P5x cells, without rucaparib), 101% (inactive). Also, the remaining NAD in assay [9] is 10 nM (inactive). In addition, the luciferase signal in [10] is 84 AU (inactive).
On to `CCC/C=C1\OC(=O)C2=C1CCC=C2`, for which the inhibition in [5] is 3.63% (inactive). In addition, the red/green cell ratio (normalised) in assay [7] is 1.13 (inactive). Moreover, the normalised cell number in assay [7] (setting [21]) was determined as 0.83; in assay [7] (setting [22]), 0.94.

Source of the values: PubChem BioAssay.
